Assay [1] can be described thus: ATG_GLI_CIS: Attagene CIS-FACTORIAL HepG2 Assay for human Zinc Finger Protein GLI1 (AID 2282945). As to conditions: HepG2, Attagene cis-factorial reporter mRNA, GLI element; actives raise or lower the signal. In a few lines:
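HepG2 cells transiently transfected with cis-promoter multiplexed reporter units report endogenous transcription factor activity. After 24 h chemical exposure, reporter mRNA was quantified by RT-PCR, 6-FAM labelling, HpaI digestion and capillary electrophoresis, with bidirectional fitting against DMSO.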

Assay [2] is described as follows: ATG_ISRE_CIS: Attagene CIS-FACTORIAL HepG2 Assay for human Interferon Regulatory Factor 1 (IRF1) binding to an Interferon-Stimulated Response Element (ISRE) (AID 2282948). The note with it: HepG2 ISRE cis-reporter (Attagene), mRNA transcription readout; actives raise or lower the signal. In a few lines: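 Transfected HepG2 (multiple reporter transcription units, cis elements) dosed 24 h. RNA → oligo(dT) RT → PCR → 6-FAM primer extension → HpaI → CE. DMSO = negative control/baseline.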

Assay [3] is described as follows: ATG_M_32_CIS: Attagene CIS-FACTORIAL HepG2 Assay for M32 Transcription Factor (Internal Marker) (AID 2282949).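 Further: background control marker of the multiplexed CIS panel rather than a real target.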 The note with it: HepG2 Attagene cis-factorial M32 reporter, mRNA; actives raise or lower the signal. Summed up:
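Fluorescent capillary electrophoresis peaks of HpaI-digested, FAM-labelled RT-PCR reporter products give the signal. Source: transiently transfected human liver HepG2 cells, 24 h after chemical dosing; bidirectional fitting against DMSO.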

In assay [4] the target is Hypoxia-inducible factor 1-alpha (Homo sapiens) (UniProt Q16665). In words: ATG_HIF1a_CIS: Attagene CIS-FACTORIAL HepG2 Assay for human Hypoxia Inducible Factor 1 (HIF1A) (AID 2282951). The note with it: HepG2 Attagene cis-factorial HIF1a reporter transcription; actives raise or lower the signal. Summed up:
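Endogenous-TF cis reporter readout, human HepG2 cells, 24 h incubation; mRNA detected via RT-PCR and capillary electrophoresis fluorescence; DMSO-normalised bidirectional fitting.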

Assay [5] addresses Hepatocyte nuclear factor 6 (Homo sapiens) (UniProt Q9UBC0). Briefly: ATG_HNF6_CIS: Attagene CIS-FACTORIAL HepG2 Assay for human Hepatocyte Nuclear Factor 6 (HNF6) (AID 2282952). As to conditions: HepG2 Attagene cis-factorial HNF6 reporter transcription; actives raise or lower the signal. Summed up: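 Cells are HepG2 carrying transiently transfected cis-promoter reporter units. Treatment lasts 24 h, after which reporter transcripts are reverse-transcribed, amplified, FAM-labelled and sized by capillary electrophoresis. DMSO serves as baseline.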

The target of assay [6] is Heat shock factor protein 1 (Homo sapiens) (UniProt Q00613). Briefly: ATG_HSE_CIS: Attagene CIS-FACTORIAL HepG2 Assay for human Heat Shock Transcription Factor 1 (HSE) (AID 2282953). As to conditions: HepG2 HSE cis-reporter, Attagene RNA transcription; actives raise or lower the signal. In a few lines:
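Reporter mRNA induction in HepG2 is measured 24 h after dosing, using transiently transfected multiplexed cis-regulated reporter units. Signal comes from capillary electrophoresis of labelled RT-PCR products, with DMSO as negative control.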

Assay [7] can be described thus: ATG_MRE_CIS: Attagene CIS-FACTORIAL HepG2 Assay for human Metal Responsive Element (MRE) (AID 2282954). As to conditions: HepG2 MRE cis-reporter transcription, Attagene multiplex; actives raise or lower the signal. Summed up: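 Step one: transfect HepG2 with cis-regulated reporter units. Step two: dose 24 h. Step three: isolate RNA, RT-PCR, 6-FAM label, HpaI digest, capillary electrophoresis. Fit bidirectionally to DMSO.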

Assay [8] in a line: ATG_M_06_CIS: Attagene CIS-FACTORIAL HepG2 Assay for M06 Transcription Factor (Internal Marker) (AID 2282950). The note with it: HepG2 Attagene CIS-FACTORIAL M06 internal marker reporter; actives raise or lower the signal. Summed up: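 Measured 24 h post-dosing in transiently transfected HepG2 cells, this internal-marker endpoint reports reporter mRNA via RT-PCR with fluorescent primer extension and capillary electrophoresis. DMSO served as negative control and baseline for bidirectional fitting.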

Assay [9] in a line: ATG_GRE_CIS: Attagene CIS-FACTORIAL HepG2 Assay for human Glucocorticoid Response Elements (GRE) (AID 2282947). The note with it: HepG2 GRE cis-reporter, Attagene multiplex mRNA; actives raise or lower the signal. Summed up:
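Following 24 h chemical exposure of transiently transfected HepG2 cells, total RNA was reverse-transcribed and reporter cDNA amplified, fluorescently labelled and sized by capillary electrophoresis. Signal gain or loss was fitted relative to DMSO vehicle.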

The structures appear in SMILES notation. Activity calls are given as the source filed them. How the source made its calls: active means hit-call score of the fitted dose curve at least 0.9, where 1 is the maximum; inactive means score below 0.9.

Hepatocyte nuclear factor 6 (Homo sapiens), sequence (Q9UBC0 whole entry, looked up): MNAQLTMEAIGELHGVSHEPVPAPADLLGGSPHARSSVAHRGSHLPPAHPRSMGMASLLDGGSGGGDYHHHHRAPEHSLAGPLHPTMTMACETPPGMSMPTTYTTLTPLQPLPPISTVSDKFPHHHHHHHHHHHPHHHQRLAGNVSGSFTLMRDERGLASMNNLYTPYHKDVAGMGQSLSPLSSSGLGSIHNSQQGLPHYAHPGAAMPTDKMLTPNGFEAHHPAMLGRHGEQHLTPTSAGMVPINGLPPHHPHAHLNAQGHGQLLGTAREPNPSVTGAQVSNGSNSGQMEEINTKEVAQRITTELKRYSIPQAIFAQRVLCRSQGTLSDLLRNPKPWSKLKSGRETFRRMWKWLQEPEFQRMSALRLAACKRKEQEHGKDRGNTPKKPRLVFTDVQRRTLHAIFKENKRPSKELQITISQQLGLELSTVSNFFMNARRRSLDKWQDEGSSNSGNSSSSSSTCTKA
Hypoxia-inducible factor 1-alpha (Homo sapiens), sequence (Q16665 whole entry, looked up): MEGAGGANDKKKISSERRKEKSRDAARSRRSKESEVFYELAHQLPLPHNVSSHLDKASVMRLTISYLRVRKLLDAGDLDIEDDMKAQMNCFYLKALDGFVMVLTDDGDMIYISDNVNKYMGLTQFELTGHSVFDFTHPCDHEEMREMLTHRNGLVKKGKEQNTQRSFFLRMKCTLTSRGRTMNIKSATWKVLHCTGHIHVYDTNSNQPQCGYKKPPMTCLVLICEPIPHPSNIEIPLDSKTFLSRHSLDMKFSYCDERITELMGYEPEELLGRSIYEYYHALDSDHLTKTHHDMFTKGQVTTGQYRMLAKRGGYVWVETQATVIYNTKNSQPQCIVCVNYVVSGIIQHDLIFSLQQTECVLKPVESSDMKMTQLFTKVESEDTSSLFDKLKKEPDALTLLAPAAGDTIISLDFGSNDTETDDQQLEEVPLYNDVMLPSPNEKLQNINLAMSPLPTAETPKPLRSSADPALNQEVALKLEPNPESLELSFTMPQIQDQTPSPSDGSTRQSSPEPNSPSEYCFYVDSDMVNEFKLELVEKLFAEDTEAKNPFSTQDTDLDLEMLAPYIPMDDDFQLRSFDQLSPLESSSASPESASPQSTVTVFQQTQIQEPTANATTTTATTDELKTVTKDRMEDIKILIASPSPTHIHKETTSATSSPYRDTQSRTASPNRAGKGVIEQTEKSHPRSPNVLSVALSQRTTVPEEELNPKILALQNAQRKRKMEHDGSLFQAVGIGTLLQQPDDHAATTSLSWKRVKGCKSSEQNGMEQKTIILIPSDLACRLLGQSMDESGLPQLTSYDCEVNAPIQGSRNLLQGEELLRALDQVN
Heat shock factor protein 1 (Homo sapiens), sequence (Q00613 whole entry, looked up): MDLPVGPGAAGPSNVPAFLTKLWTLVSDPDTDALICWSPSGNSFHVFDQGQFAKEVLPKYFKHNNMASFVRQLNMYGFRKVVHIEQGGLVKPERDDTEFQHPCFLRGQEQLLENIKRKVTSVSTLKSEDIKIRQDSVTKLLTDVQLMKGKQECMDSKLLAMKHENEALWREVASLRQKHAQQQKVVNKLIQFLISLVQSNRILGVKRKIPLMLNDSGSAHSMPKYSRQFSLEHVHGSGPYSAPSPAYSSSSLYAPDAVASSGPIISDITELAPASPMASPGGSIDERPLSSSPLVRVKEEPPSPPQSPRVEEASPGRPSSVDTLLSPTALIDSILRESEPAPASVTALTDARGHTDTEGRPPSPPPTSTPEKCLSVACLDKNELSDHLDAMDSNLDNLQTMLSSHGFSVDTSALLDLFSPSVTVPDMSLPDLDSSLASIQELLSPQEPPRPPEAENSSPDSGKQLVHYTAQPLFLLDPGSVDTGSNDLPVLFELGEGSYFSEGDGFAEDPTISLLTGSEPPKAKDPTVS

As to `O=C1C2CC=CCC2C(=O)N1SC(Cl)(Cl)Cl` (stereo not drawn), the compound was called inactive in assay [1], in assay [2], in assay [3], in assay [4], in [5] and in assay [6]. Moreover, in [7], the compound was classed as inactive.
With `CNC(=O)N(C)c1nnc(C(C)(C)C)s1`, the compound was classed as inactive in [1], in assay [2], in assay [3], in assay [8], in assay [5] and in assay [6]. Moreover, the result in [7] was inactive.
Regarding `CC(C)N1C(=O)N(c2ccccc2)CSC1=NC(C)(C)C`, the compound was classed as inactive in assay [1], in assay [9], in assay [2], in assay [3], in assay [4] and in [5]. Also, the outcome in assay [6] and in assay [7] was inactive.
Take `CCOP(=O)(OCC)Oc1nc(Cl)c(Cl)cc1Cl`: the call in [1], in assay [9], in assay [2], in assay [3], in [4] and in [5] was inactive. Besides, the result in assay [6] and in assay [7] was inactive.
As for `Cn1c(-c2ccccc2)cc(-c2ccccc2)[n+]1C`, the call in assay [1], in assay [9], in assay [2], in assay [3], in assay [4] and in assay [5] was inactive. The compound was called inactive in [6] and in [7].
Regarding `Nc1c(Cl)c(F)nc(OCC(=O)O)c1Cl`, the compound was called inactive in [1], in assay [9], in [2], in assay [3], in assay [4] and in assay [5]. Moreover, the outcome in assay [6] and in assay [7] was inactive.
Consider `O=C(Nc1ccccc1-c1ccc(Cl)cc1)c1cccnc1Cl`, for which the outcome in assay [1], in [9], in assay [2], in [3], in [4] and in assay [5] was inactive. Also, the result in assay [6] and in assay [7] was inactive.
Regarding `CC(C)NC(=O)N1CC(=O)N(c2cc(Cl)cc(Cl)c2)C1=O`, the result in [1], in assay [2], in [3], in assay [8], in assay [4] and in assay [5] was inactive. The compound was called inactive in [7].
Regarding `CN/C(=N\[N+](=O)[O-])NCc1cnc(Cl)s1`, the call in assay [1], in assay [2], in assay [3], in assay [8], in assay [4] and in assay [5] was inactive. Further, the outcome in assay [6] and in assay [7] was inactive.
`COC(=O)c1c(C(F)F)nc(C(F)(F)F)c(C2=NCCS2)c1CC(C)C`: the outcome in [1], in [2], in assay [3], in assay [4], in assay [5] and in assay [6] was inactive. Besides, the AC50 (commonly the concentration giving half of the maximal activity seen) in assay [7] is 18.5 µM (active).
Regarding `CC1(C)C(C=C(Cl)Cl)C1C(=O)OC(C#N)c1cccc(Oc2ccccc2)c1` (stereo not drawn), the compound was called inactive in [1], in assay [9], in [2], in assay [3], in assay [4] and in [5]. In addition, the result in assay [6] was inactive. In [7], the AC50 was 14.9 µM (active).
Regarding `CCOP(=S)(OCC)Oc1nc(Cl)n(C(C)C)n1`, the call in assay [1], in [9], in assay [2], in assay [3], in assay [4] and in assay [5] was inactive. Moreover, the result in assay [6] and in [7] was inactive.
With `CC1(C)CCC(=Cc2ccc(Cl)cc2)C1(O)Cn1cncn1` (stereo not drawn), the compound was called inactive in assay [1], in [9], in [2], in [3], in [4] and in [5]. For the same compound, the outcome in [6] and in [7] was inactive.
Take `C=C(C)CN(CC)c1c([N+](=O)[O-])cc(C(F)(F)F)cc1[N+](=O)[O-]`: the outcome in assay [1], in assay [9], in [2], in assay [3], in assay [4] and in assay [5] was inactive. Also, the compound was called inactive in assay [6] and in assay [7].
Turning to `COC(=O)NS(=O)(=O)c1ccc(N)cc1`, the compound was classed as inactive in [1], in assay [9], in assay [2], in assay [3], in assay [4] and in assay [5]. For the same compound, in [7], the result was inactive.
As for `CSC(=O)c1c(C(F)F)nc(C(F)(F)F)c(C(=O)SC)c1CC(C)C`, the outcome in assay [1], in assay [9], in [2], in [3], in [4] and in assay [5] was inactive. The outcome in assay [6] and in [7] was inactive.
As for `Nc1cnn(-c2ccccc2)c(=O)c1Cl`, the outcome in assay [1], in assay [9], in assay [2], in [3], in [4] and in [5] was inactive. Besides, the outcome in [6] and in assay [7] was inactive.
On to `COc1cc(Cl)c(OC)cc1Cl`, for which the outcome in [1], in assay [9], in assay [2], in assay [3], in assay [4] and in [5] was inactive. Besides, the result in assay [6] and in assay [7] was inactive.
On to `CCOc1nc(C(Cl)(Cl)Cl)ns1`, for which the result in [1], in [2], in assay [3], in assay [4], in [5] and in [6] was inactive. For the same compound, the result in [7] was inactive.
Turning to `CC1(C)CON(Cc2ccccc2Cl)C1=O`, the compound was classed as inactive in assay [1], in assay [2], in assay [3], in [4], in assay [5] and in assay [6]. Besides, the compound was classed as inactive in assay [7].

The values are drawn from PubChem BioAssay (EPA / NIEHS).
